Measurements from PubChem BioAssay (NCI).
The panel holds about 79,000 compounds, 15% with a hit somewhere; the sample as a whole holds those more often. The source made the active and inactive calls. Rule as the data show it: active = growth inhibition above about 70%; inactive = the rest. Starred links: 1 amine or outer side, 2 acyl side, 3 side chain; linkers in the order of their positions; H or OH if unused. Positions of bridges follow the written chain, without caps; N, C: chain ends. Non-standard residues stand in square brackets, D forms with d. Residues, ends and D or L forms follow the SMILES beside them. Chains are numbered I, II in the order given. Actinocin(9to1) = Cc1c2oc3c(C)ccc(C(=O)[*:1])c3nc-2c(C(=O)[*:2])c(N)c1=O; aThr = C[C@H](O)[C@H](N)C(=O)O; NMeV = CN[C@H](C(=O)O)C(C)C; Sar = CNCC(=O)O

Experiments:
[1] = NCI Yeast Anticancer Drug Screen. Data for the rad52 strain (AID 147);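 also: 0% = growth of vehicle-treated control cultures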; details: S. cerevisiae rad52 mutant growth inhibition, stronger effect = higher value
How it was run: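 Inhibition of yeast growth, referenced to vehicle controls, was the measured output for a strain with defective DNA damage repair.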

[2] = NCI Yeast Anticancer Drug Screen. Data for the wt1 strain (AID 149);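 also: 0% = growth of vehicle-treated wt1 cultures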; details: S. cerevisiae wt1 strain (SPY 50644) growth inhibition, stronger effect = higher value
How it was run: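 Yeast wt1 strain exposed to compounds; growth inhibition measured relative to vehicle-treated controls.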

[3] = NCI Yeast Anticancer Drug Screen. Data for the rad50EPP+ strain (AID 151);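 also: 0% = growth of vehicle-treated control cultures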; details: S. cerevisiae rad50 mutant strain, stronger effect = higher value
How it was run: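 Genetically defined yeast (rad50EPP+, DNA damage repair alteration) is grown with compound, and inhibition of growth is expressed relative to vehicle-treated controls.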

[4] = NCI Yeast Anticancer Drug Screen. Data for the rad50 strain (AID 155);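 also: 0% = growth of vehicle-only cultures of the same strain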; details: S. cerevisiae rad50 strain growth inhibition, stronger effect = higher value
How it was run: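 Yeast carrying a defined DNA repair defect were exposed to test compounds, and growth was compared with vehicle-treated controls to give percent inhibition.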

[5] = NCI Yeast Anticancer Drug Screen. Data for the mec2-1 strain (AID 157); details: S. cerevisiae mec2-1 strain, stronger effect = higher value
How it was run: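 Each compound was tested on mec2-1 yeast, a strain altered in DNA damage repair or cell cycle control. Growth inhibition is reported relative to vehicle.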

[6] = NCI Yeast Anticancer Drug Screen. Data for the rad14 strain (AID 159);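 also: 0% = growth of vehicle-treated control cultures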; details: S. cerevisiae rad14 strain growth inhibition, stronger effect = higher value
How it was run: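 Yeast cells carrying a defined DNA-repair defect were exposed to compounds, and growth inhibition was calculated relative to vehicle-treated control cultures.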

[7] = NCI Yeast Anticancer Drug Screen. Data for the sgs1 mgt1 strain (AID 161);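 also: 0% = growth of cultures given vehicle only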; details: S. cerevisiae sgs1 mgt1 strain, stronger effect = higher value
How it was run: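 Test agents were incubated with a DNA-repair-mutant yeast strain. Growth was then read and compared against vehicle-treated controls.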

[8] = NCI Yeast Anticancer Drug Screen. Data for the CLN2oe strain (AID 163);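 also: 0% = growth of vehicle-only control cultures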; details: S. cerevisiae CLN2oe strain, stronger effect = higher value
How it was run: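 First, the altered yeast strain was treated with each compound; second, its growth was measured; finally, inhibition was derived by comparison with vehicle controls.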

[9] = NCI Yeast Anticancer Drug Screen. Data for the cln2 rad14 strain (AID 165);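 also: 0% = growth equal to vehicle treated cultures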; details: S. cerevisiae cln2 rad14 strain, stronger effect = higher value
How it was run: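 Test compounds were added to cln2 rad14 yeast cultures; inhibition of growth was then determined by comparison with vehicle treatment.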

[10] = NCI Yeast Anticancer Drug Screen. Data for the wt2 strain (AID 169);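 also: 0% = growth of vehicle-treated yeast cultures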; details: S. cerevisiae wt2 strain growth inhibition, stronger effect = higher value
How it was run: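 The panel's yeast strains carry defined changes in DNA repair or cell cycle genes. Each strain is grown with compound, and growth loss is scored relative to vehicle.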

[11] = NCI Yeast Anticancer Drug Screen. Data for the mlh1 strain (AID 171);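 also: 0% = growth of vehicle-treated control cultures of the same strain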; details: S. cerevisiae mlh1 strain growth inhibition, stronger effect = higher value
How it was run: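 Inhibition values reflect reduced yeast growth in the presence of compound, referenced to vehicle controls, using a strain chosen for its alteration in DNA repair or cell cycle control.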

[12] = NCI Yeast Anticancer Drug Screen. Data for the sgs1 strain (AID 173);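 also: 0% = growth of vehicle-only control cultures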; details: S. cerevisiae sgs1 mutant, stronger effect = higher value
How it was run: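 Vehicle-treated cultures served as reference for growth inhibition of a yeast strain altered in DNA damage repair or cell cycle control after compound exposure.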

[13] = NCI Yeast Anticancer Drug Screen. Data for the mlh1 rad18 strain (AID 175); details: S. cerevisiae mlh1 rad18 strain growth inhibition, stronger effect = higher value
How it was run: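 Inhibition values reflect reduced growth of mutant yeast versus vehicle-treated controls following compound exposure; the mutations affect DNA damage repair.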

[14] = NCI Yeast Anticancer Drug Screen. Data for the rad18 strain (AID 177); details: S. cerevisiae rad18 mutant growth inhibition, stronger effect = higher value
How it was run: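 Steps: expose repair-mutant yeast to compound; measure growth; express as inhibition relative to vehicle control.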

[15] = NCI Yeast Anticancer Drug Screen. Data for the bub3 strain (AID 167); details: S. cerevisiae bub3 mutant strain, stronger effect = higher value
How it was run: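 Compounds were applied to a genetically altered yeast strain carrying a cell-cycle control defect. Growth inhibition was scored against vehicle-treated controls.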

[16] = at 5.0 µM (retest, dose inferred, filed as 0.5)
[17] = at 50.0 µM (retest, dose inferred, filed as 5.0)

Measured: growth inhibition

Cc1c2oc3c(C)ccc(C(=O)N[C@@H]4C(=O)N[C@H](C(C)C)C(=O)N5CCC[C@H]5C(=O)N(C)CC(=O)N(C)[C@@H](C(C)C)C(=O)O[C@H]4C)c3nc-2c(C(=O)N[C@@H]2C(=O)N[C@H](C(C)C)C(=O)N3CCC[C@H]3C(=O)N(C)CC(=O)N(C)[C@@H](C(C)C)C(=O)O[C@H]2C)c(N)c1=O (I: [aThr][dV]P[Sar][NMeV] / II: [aThr][dV]P[Sar][NMeV]; ester I:1-I:C, II:1-II:C; linker I:N-II:N via Actinocin(9to1))
active: [1]; at 11.0 µM 85% | [1]; at 33.0 µM 96% | [1]; at 100.0 µM 98% | [2]; at 33.0 µM 95% | [2]; at 100.0 µM 95% | [3]; at 11.0 µM 94% | [3]; at 33.0 µM 97% | [3]; at 100.0 µM 99% | [4]; at 11.0 µM 92% | [4]; at 33.0 µM 98% | [4]; [17] 98% | [4]; at 50.0 µM 91.2% | [4]; at 100.0 µM 99% | [5]; at 11.0 µM 84% | [5]; at 33.0 µM 97% | [5]; [17] 99% | [5]; at 50.0 µM 93% | [5]; at 100.0 µM 98% | [6]; at 11.0 µM 75% | [6]; at 33.0 µM 97% | [6]; at 100.0 µM 98% | [7]; [17] 97% | [7]; at 50.0 µM 92.5% | [8]; at 11.0 µM 94% | [8]; at 33.0 µM 97% | [8]; at 100.0 µM 99% | [9]; [17] 92% | [9]; at 50.0 µM 89.3% | [10]; at 11.0 µM 91% | [10]; at 33.0 µM 98% | [10]; at 100.0 µM 99% | [11]; at 11.0 µM 94% | [11]; at 33.0 µM 98% | [11]; at 100.0 µM 99% | [12]; at 11.0 µM 91% | [12]; at 33.0 µM 97% | [12]; at 100.0 µM 99% | [13]; [17] 98% | [13]; at 50.0 µM 90.5% | [14]; at 11.0 µM 92% | [14]; at 33.0 µM 96% | [14]; at 100.0 µM 98%
inactive: [1]; at 1.2 µM 5% | [1]; at 3.7 µM 38% | [2]; at 1.2 µM 0% | [2]; at 3.7 µM 19% | [2]; at 11.0 µM 58% | [3]; at 1.2 µM 2% | [3]; at 3.7 µM 53% | [4]; at 1.2 µM 9% | [4]; at 3.7 µM 59% | [4]; [16] 65% | [5]; at 1.2 µM 1% | [5]; at 3.7 µM 29% | [5]; [16] 53% | [6]; at 1.2 µM 3% | [6]; at 3.7 µM 32% | [7]; [16] 24% | [8]; at 1.2 µM 8% | [8]; at 3.7 µM 32% | [9]; [16] 34% | [10]; at 1.2 µM 0% | [10]; at 3.7 µM 26% | [11]; at 1.2 µM 2% | [11]; at 3.7 µM 28% | [12]; at 1.2 µM 3% | [12]; at 3.7 µM 30% | [13]; [16] 61% | [14]; at 1.2 µM -2% | [14]; at 3.7 µM 18%

OC(c1ccc(Br)cc1)(c1cccs1)C1CC1 (stereo not drawn)
inactive: [1]; at 1.2 µM 13% | [1]; at 3.7 µM 21% | [1]; at 11.0 µM 57% | [2]; at 1.2 µM -19% | [2]; at 3.7 µM 3% | [2]; at 11.0 µM 17% | [3]; at 1.2 µM 3% | [3]; at 3.7 µM 35% | [3]; at 11.0 µM 27% | [3]; at 33.0 µM 17% | [4]; at 1.2 µM 3% | [4]; at 3.7 µM 21% | [4]; [16] 57% | [4]; at 11.0 µM 56% | [5]; at 1.2 µM 18% | [5]; at 3.7 µM 22% | [5]; [16] 61% | [5]; at 11.0 µM 53% | [6]; at 1.2 µM 5% | [6]; at 3.7 µM 13% | [6]; at 11.0 µM 27% | [8]; at 1.2 µM 6% | [8]; at 3.7 µM 2% | [8]; at 11.0 µM 26% | [9]; [16] 45% | [15]; at 1.2 µM 38% | [15]; at 3.7 µM 48% | [15]; [16] 48% | [15]; at 11.0 µM 62% | [10]; at 1.2 µM -12% | [10]; at 3.7 µM 8% | [10]; at 11.0 µM 31% | [11]; at 1.2 µM -15% | [11]; at 3.7 µM 4% | [11]; at 11.0 µM 38% | [12]; at 1.2 µM 17% | [12]; at 3.7 µM 29% | [12]; at 11.0 µM 57% | [13]; [16] 46% | [14]; at 1.2 µM 1% | [14]; at 3.7 µM 24% | [14]; at 11.0 µM 54%
active: [1]; at 33.0 µM 92% | [1]; at 100.0 µM 87% | [2]; at 33.0 µM 97% | [2]; at 100.0 µM 96% | [3]; at 100.0 µM 91% | [4]; at 33.0 µM 94% | [4]; [17] 100% | [4]; at 50.0 µM 91.2% | [4]; at 100.0 µM 94% | [5]; at 33.0 µM 99% | [5]; [17] 100% | [5]; at 50.0 µM 93.2% | [5]; at 100.0 µM 97% | [6]; at 33.0 µM 97% | [6]; at 100.0 µM 97% | [8]; at 33.0 µM 96% | [8]; at 100.0 µM 96% | [9]; [17] 99% | [15]; at 33.0 µM 94% | [15]; [17] 100% | [15]; at 100.0 µM 93% | [10]; at 33.0 µM 97% | [10]; at 100.0 µM 96% | [11]; at 33.0 µM 96% | [11]; at 100.0 µM 95% | [12]; at 33.0 µM 95% | [12]; at 100.0 µM 95% | [13]; [17] 100% | [13]; at 50.0 µM 92% | [14]; at 33.0 µM 94% | [14]; at 100.0 µM 91%
